Assay results taken from the supplement of paper PMC8728848.
This is one part of a sample in which the strongest signals are shown more often than they occur.

Assays:
Test in all cases: glycan array binding signal (z-score within array); higher = stronger binding
Settings in all cases: glycan notation: IUPAC condensed, linker removed
Fuc(a1-2)Gal(b1-3)GalNAc = biological target: Fuc(a1-2)Gal(b1-3)GalNAc
Outline: (§1)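 Glycan array data came from 3228 arrays in the Consortium for Functional Glycomics database, and only arrays with an available protein sequence were kept. Glycan names were put into IUPAC-condensed notation, and columns mapping to the same glycan were averaged. The binding signal is a within-array Z-score, averaged across arrays of one protein sequence run at different concentrations or buffers and across linkers. A negative Z-score can be read as non-binding.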

[1] = biological target: Fuc(a1-2)[Gal(a1-3)]Gal(b1-4)[Fuc(a1-3)]Glc
Outline: as §1

[2] = biological target: Fuc(a1-2)[GalNAc(a1-3)]Gal(b1-4)GlcNAc(b1-2)Man(a1-3)[Fuc(a1-2)[GalNAc(a1-3)]Gal(b1-4)GlcNAc(b1-2)Man(a1-6)]Man(b1-4)GlcNAc(b1-4)[Fuc(a1-6)]GlcNAc
Outline: as §1

[3] = biological target: Fuc(a1-2)[GalNAc(a1-3)]Gal(b1-4)GlcNAc(b1-3)Gal(b1-4)GlcNAc(b1-3)Gal(b1-4)GlcNAc
Outline: as §1

[4] = biological target: Fuc(a1-2)[GalNAc(a1-3)]Gal(b1-4)[Fuc(a1-3)]GlcNAc
Outline: as §1

Gal(a1-3)Gal(b1-3)GlcNAc = biological target: Gal(a1-3)Gal(b1-3)GlcNAc
Outline: as §1

[5] = biological target: Gal(a1-3)Gal(b1-3)GlcNAc(b1-2)Man
Outline: as §1

Gal(a1-3)Gal(b1-4)Glc = biological target: Gal(a1-3)Gal(b1-4)Glc
Outline: as §1

[6] = biological target: Gal(a1-3)Gal(b1-4)GlcNAc(b1-2)Man
Outline: as §1

[7] = biological target: Gal(a1-3)[Gal(a1-4)]Gal(b1-4)GlcNAc
Outline: as §1

Gal(b1-3)Gal = biological target: Gal(b1-3)Gal
Outline: as §1

Gal(b1-3)GlcNAc(b1-2)Man = biological target: Gal(b1-3)GlcNAc(b1-2)Man
Outline: as §1

[8] = biological target: Gal(b1-3)GlcNAc(b1-2)Man(a1-3)[Gal(b1-3)GlcNAc(b1-2)Man(a1-6)]Man(b1-4)GlcNAc(b1-4)[Fuc(a1-6)]GlcNAc
Outline: as §1

[9] = biological target: Gal(b1-3)GlcNAc(b1-3)Gal(b1-3)GlcNAc
Outline: as §1

[10] = biological target: Gal(b1-3)GlcNAc(b1-3)Gal(b1-4)GlcNAc(b1-6)[Gal(b1-3)GlcNAc(b1-3)]Gal(b1-4)Glc
Outline: as §1

[11] = biological target: Gal(b1-3)[Fuc(a1-4)]GlcNAc(b1-2)Man
Outline: as §1

[12] = biological target: Gal(b1-4)GlcNAc(b1-2)Man(a1-3)[GlcNAc(b1-2)Man(a1-6)]Man(b1-4)GlcNAc(b1-4)GlcNAc
Outline: as §1

[13] = biological target: Gal(b1-4)GlcNAc(b1-2)Man(a1-3)[Man(a1-6)]Man(b1-4)GlcNAc(b1-4)GlcNAc
Outline: as §1

[14] = biological target: Gal(b1-4)GlcNAc(b1-2)Man(a1-6)[GlcNAc(b1-2)Man(a1-3)]Man(b1-4)GlcNAc(b1-4)GlcNAc
Outline: as §1

[15] = biological target: Gal(b1-4)GlcNAc(b1-3)Gal(b1-4)GlcNAc(b1-3)Gal(b1-4)GlcNAc(b1-3)Gal(b1-4)GlcNAc(b1-3)Gal(b1-4)GlcNAc(b1-2)Man(a1-3)[Gal(b1-4)GlcNAc(b1-3)Gal(b1-4)GlcNAc(b1-3)Gal(b1-4)GlcNAc(b1-3)Gal(b1-4)GlcNAc(b1-3)Gal(b1-4)GlcNAc(b1-2)Man(a1-6)]Man(b1-4)GlcNAc(b1-4)[Fuc(a1-6)]GlcNAc
Outline: as §1

[16] = biological target: Gal(b1-4)GlcNAc(b1-3)Gal(b1-4)GlcNAc(b1-3)[Gal(b1-4)GlcNAc(b1-3)Gal(b1-4)GlcNAc(b1-6)]GalNAc
Outline: as §1

[17] = biological target: Gal(b1-4)GlcNAc(b1-3)Gal(b1-4)[Fuc(a1-3)]GlcNAc(b1-3)Gal(b1-4)[Fuc(a1-3)]GlcNAc
Outline: as §1

[18] = biological target: Gal(b1-4)GlcNAc(b1-6)Gal(b1-4)GlcNAc
Outline: as §1

[19] = biological target: Gal(b1-4)GlcNAc(b1-6)GalNAc
Outline: as §1

Gal6P(b1-4)GlcNAc = biological target: Gal6P(b1-4)GlcNAc
Outline: as §1

[20] = biological target: GalNAc(b1-3)Gal(a1-6)Gal(b1-4)Glc
Outline: as §1

[21] = biological target: GalNAc3S(b1-4)[Fuc(a1-3)]GlcNAc
Outline: as §1

GalNAc4S6S(b1-4)GlcNAc = biological target: GalNAc4S6S(b1-4)GlcNAc
Outline: as §1

[22] = biological target: GlcNAc(b1-2)[GlcNAc(b1-4)]Man(a1-3)[GlcNAc(b1-2)Man(a1-6)]Man(b1-4)GlcNAc(b1-4)GlcNAc
Outline: as §1

[23] = biological target: GlcNAc(b1-3)Gal(b1-4)GlcNAc(b1-3)Gal(b1-4)GlcNAc(b1-3)Gal(b1-4)GlcNAc(b1-2)Man(a1-3)[GlcNAc(b1-3)Gal(b1-4)GlcNAc(b1-3)Gal(b1-4)GlcNAc(b1-3)Gal(b1-4)GlcNAc(b1-2)Man(a1-6)]Man(b1-4)GlcNAc(b1-4)GlcNAc
Outline: as §1

GlcNAc(b1-3)GalNAc = biological target: GlcNAc(b1-3)GalNAc
Outline: as §1

[24] = biological target: GlcNAc(b1-4)GlcNAc(b1-4)GlcNAc(b1-4)GlcNAc(b1-4)GlcNAc(b1-4)GlcNAc
Outline: as §1

[25] = biological target: GlcNAc(b1-4)[GlcNAc(b1-6)]GalNAc
Outline: as §1

[26] = biological target: Man(a1-3)[Man(a1-6)]Man(b1-4)GlcNAc(b1-4)GlcNAc
Outline: as §1

Man(a1-6)Man = biological target: Man(a1-6)Man
Outline: as §1

[27] = biological target: Neu5Ac(a2-3)Gal(b1-3)GlcNAc6S
Outline: as §1

[28] = biological target: Neu5Ac(a2-3)Gal(b1-3)[Fuc(a1-4)]GlcNAc(b1-3)Gal(b1-4)[Fuc(a1-3)]GlcNAc
Outline: as §1

[29] = biological target: Neu5Ac(a2-3)Gal(b1-3)]Neu5Ac(a2-3)Gal(b1-4)]GlcNAc
Outline: as §1

[30] = biological target: Neu5Ac(a2-3)Gal(b1-4)GlcNAc(b1-2)Man
Outline: as §1

[31] = biological target: Neu5Ac(a2-3)Gal(b1-4)GlcNAc(b1-6)GalNAc
Outline: as §1

[32] = biological target: Neu5Ac(a2-3)Gal(b1-4)GlcNAc(b1-6)[Gal(b1-3)]GalNAc
Outline: as §1

[33] = biological target: Neu5Ac(a2-3)Gal(b1-4)GlcNAc6S
Outline: as §1

[34] = biological target: Neu5Ac(a2-3)[Neu5Ac(a2-6)]GalNAc
Outline: as §1

Neu5Ac(a2-6)Gal = biological target: Neu5Ac(a2-6)Gal
Outline: as §1

[35] = biological target: Neu5Ac(a2-6)Gal(b1-4)GlcNAc(b1-2)Man(a1-6)Man(b1-4)GlcNAc(b1-4)GlcNAc
Outline: as §1

Neu5Ac(b2-6)GalNAc = biological target: Neu5Ac(b2-6)GalNAc
Outline: as §1

B1: Si Bti9 1b-V5-his (Solanum lycopersicum) (protein)
chain: MQCNRGCDLALASFYVWRGSNLTLISEMFSTSIADIVSYNNRDNIPNQDSVIAGTRINIPFRCDCLNDGEVLGHAFPYRVKSGDTYDLVARNYSDLTTAQWMMKFNSYPENNIPNTVNLSVVVNCSCGNSDVSKDFGLFVTYPVRAEDNLTSVASAANVSEDIIRRYNPAAVSILDIGQGIIYIPGRDRNGNFPPLPTSTDGLSGGAKKGGRADPAFLYKVVINSKLEGKPIPNPLLGLDSTRTGHHHHHH
- glycan array binding signal (z-score) (Fuc(a1-2)Gal(b1-3)GalNAc): -0.261
- glycan array binding signal (z-score) [1]: -0.298
- glycan array binding signal (z-score) [2]: 0.032
- glycan array binding signal (z-score) [3]: 0.217
- glycan array binding signal (z-score) [4]: -0.245
- glycan array binding signal (z-score) (Gal(a1-3)Gal(b1-3)GlcNAc): 11.5
- glycan array binding signal (z-score) [5]: 6.21
- glycan array binding signal (z-score) (Gal(a1-3)Gal(b1-4)Glc): -0.169
- glycan array binding signal (z-score) [6]: -0.206
- glycan array binding signal (z-score) [7]: 2.94
- glycan array binding signal (z-score) (Gal(b1-3)Gal): -0.313
- glycan array binding signal (z-score) (Gal(b1-3)GlcNAc(b1-2)Man): -0.032
- glycan array binding signal (z-score) [8]: -0.076
- glycan array binding signal (z-score) [9]: 0.11
- glycan array binding signal (z-score) [10]: -0.125
- glycan array binding signal (z-score) [11]: 1.83
- glycan array binding signal (z-score) [12]: -0.243
- glycan array binding signal (z-score) [13]: -0.294
- glycan array binding signal (z-score) [14]: -0.277
- glycan array binding signal (z-score) [15]: -0.258
- glycan array binding signal (z-score) [16]: 0.207
- glycan array binding signal (z-score) [17]: -0.264
- glycan array binding signal (z-score) [18]: -0.272
- glycan array binding signal (z-score) [19]: 2.79
- glycan array binding signal (z-score) (Gal6P(b1-4)GlcNAc): -0.317
- glycan array binding signal (z-score) [20]: -0.348
- glycan array binding signal (z-score) [21]: 4.72
- glycan array binding signal (z-score) (GalNAc4S6S(b1-4)GlcNAc): -0.18
- glycan array binding signal (z-score) [22]: -0.289
- glycan array binding signal (z-score) [23]: 3.41
- glycan array binding signal (z-score) (GlcNAc(b1-3)GalNAc): -0.322
- glycan array binding signal (z-score) [24]: -0.156
- glycan array binding signal (z-score) [25]: 5.97
- glycan array binding signal (z-score) [26]: -0.362
- glycan array binding signal (z-score) (Man(a1-6)Man): 5.02
- glycan array binding signal (z-score) [27]: 0.024
- glycan array binding signal (z-score) [28]: -0.294
- glycan array binding signal (z-score) [29]: -0.311
- glycan array binding signal (z-score) [30]: 0.768
- glycan array binding signal (z-score) [31]: -0.254
- glycan array binding signal (z-score) [32]: -0.108
- glycan array binding signal (z-score) [33]: 10.6
- glycan array binding signal (z-score) [34]: -0.269
- glycan array binding signal (z-score) (Neu5Ac(a2-6)Gal): 3.19
- glycan array binding signal (z-score) [35]: -0.285
- glycan array binding signal (z-score) (Neu5Ac(b2-6)GalNAc): -0.242
